Measured values: PubChem BioAssay AID588453 (National Center for Advancing Translational Sciences (NCATS), 2011)
About 4,000 (1%) of roughly 390,000 compounds were called active. About 4% were inconclusive and are not listed. The sample holds actives, similar compounds and a random draw of the others, so the mix is not that of the screen. Calls follow the shape of the dose curve; as a rule, active = well fitted inhibition curve with a large enough effect; inconclusive = small, poorly fitted or top-dose-only effect; inactive = no such curve, though single readings can be large or run the other way.

Target: Thioredoxin reductase 1, cytoplasmic (Rattus norvegicus) (UniProt O89049)
Sequence (O89049 whole entry, looked up): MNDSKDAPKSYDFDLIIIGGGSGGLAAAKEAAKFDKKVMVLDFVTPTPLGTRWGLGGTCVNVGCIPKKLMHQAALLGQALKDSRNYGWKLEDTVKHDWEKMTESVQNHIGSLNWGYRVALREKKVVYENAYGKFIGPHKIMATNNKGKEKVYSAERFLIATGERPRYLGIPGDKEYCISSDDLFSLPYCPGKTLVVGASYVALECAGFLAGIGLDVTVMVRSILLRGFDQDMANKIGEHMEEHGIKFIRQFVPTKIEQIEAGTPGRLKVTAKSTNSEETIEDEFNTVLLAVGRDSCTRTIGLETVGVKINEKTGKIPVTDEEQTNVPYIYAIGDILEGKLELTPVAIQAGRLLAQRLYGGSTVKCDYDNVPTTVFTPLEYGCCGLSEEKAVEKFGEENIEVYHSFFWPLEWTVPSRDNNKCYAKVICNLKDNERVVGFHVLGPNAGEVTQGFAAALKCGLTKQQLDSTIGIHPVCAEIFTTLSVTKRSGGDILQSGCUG
Assay: qHTS Assay for Inhibitors of Mammalian Selenoprotein Thioredoxin Reductase 1 (TrxR1): qHTS; also: nearly all actives have a fitted effect of over 65% in size
Details: recombinant rTrxR1, NADPH fluorescence consumption, selenite substrate; series mostly up to 114 µM
Outline: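 Rat TrxR1 (90 nM in the dispensed reagent) was pre-reduced with 400 uM NADPH for 5 min at room temperature, then incubated with compound for 15 min. After 400 uM selenite was added, NADPH fluorescence (Ex 340/Em 450 nm) was followed for 8 min.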
% is scaled to controls: 0 for no effect and ±100 for the full control effect; potency is read from the fitted curve at half-maximal effect.

Potency, active:
O=C(Nc1nc(-c2ccco2)c(-c2ccco2)s1)c1ccco1 28.2 µM, Cc1ccc(S(=O)(=O)N(C)C)cc1NC(=O)C1Cc2ccccc2CN1C(=O)c1ccco1 (stereo unspecified) 39.8 µM, COc1ccc(-c2nc(CS(=O)CC(=O)N3CCc4ccccc4C3)c(C)o2)cc1 (stereo unspecified) 7.94 µM, COc1ccccc1NC(=O)/C=C/C(N)=O 12.6 µM, Clc1cccc(-c2nc3nc4ccccc4nc3n2Cc2ccco2)c1 7.94 µM, Cc1ccc(Cn2c(C)nc3c(c2=O)c2nc4ccccc4nc2n3Cc2ccco2)cc1 10 µM, Nc1ccccc1SC(C[N+](=O)[O-])c1ccccc1 (stereo unspecified) 7.94 µM, O=C(NC(=S)Nc1cccc(-c2ccc(CO)o2)c1)c1cccs1 39.8 µM, O=[N+]([O-])c1ccc(N/N=C2/CCCCC2c2ccccn2)c([N+](=O)[O-])c1 (stereo unspecified) 3.55 µM, COc1ccc(/C=C/C(=O)c2cc(Br)ccc(=O)c2O)cc1 35.5 µM, CCCCC(O)(CCCC)C(=O)NN(C(=O)CCl)c1ccccc1 10 µM, COc1ccc(C(=O)C2CCCN(C(=O)c3ccc(OC)o3)C2)c(C)c1 (stereo unspecified) 39.8 µM, O=[N+]([O-])c1cc(S(=O)(=O)CCCN2CCOCC2)ccc1F 11.2 µM, CCOc1ccc(N(Cc2ccccc2)C(=O)c2nc(S(C)(=O)=O)ncc2Cl)cc1 2.24 µM, COc1cccc2sc(N(CCCN(C)C)C(=O)CCS(=O)(=O)c3ccccc3)nc12 1.58 µM, Cc1cc(C)nc(S/C=C/C(=O)c2ccccc2)n1 1 µM, CCn1c(/C=C/c2ccc([N+](=O)[O-])o2)nc2ccccc2c1=O 3.16 µM, CCCCC(=O)Nc1nnc(S(=O)(=O)N(C)Cc2ccco2)s1 44.7 µM, COC(=O)C1=C(C)N(c2ccc(Br)cc2)C(=O)/C1=C\c1ccco1 50.1 µM, Cc1ccc(Cc2cnc(N)s2)o1 22.4 µM, Cc1ccccc1-n1nc(C)c2c1N=C1C(Cl)=CC(Cl)=CN1C2c1ccc(C(=O)O)cc1 (stereo unspecified) 12.6 µM

Potency, inactive:
O=C(NCc1ccccc1Cl)C1=Cc2cc(Br)ccc2OC1, O=[N+]([O-])c1cccc(/C([O-])=C(/C(=S)Nc2ccccc2F)[n+]2ccccc2)c1, CN(C)c1ccc(/C=C/c2sc3ccccc3[n+]2CCCCBr)cc1, CCC(=O)Nc1ccc2nc(SCC(=O)N3CCc4ccccc43)sc2c1, Cc1noc(/C=C/N(C)C)c1S(=O)(=O)N1CCCC(C(=O)Nc2cccc(F)c2)C1 (stereo unspecified), Cc1ccc(C)c(NC(=O)C2Cc3ccccc3CN2C(=O)OCc2ccccc2)c1 (stereo unspecified), CN1C(=O)c2ccccc2Sc2ccc(NC(=O)Cc3ccc(Cl)cc3)cc21, O=c1[nH]c2cc(Br)ccc2n2cccc12, Cc1ccc(OCC(=O)Nc2cccc3c2CCCC3)cc1C, COc1cc(OC)c(/C=C/c2ccnc3ccccc23)c(OC)c1, Oc1ccc(Cn2cc[nH]c2=S)cc1, O=C(OCCN1C(=O)c2ccccc2C1=O)Oc1ccccc1, COc1ccc(C(CCN2CCOCC2)c2c(OC)cc(OC)c3c2OC(=O)CC3c2ccc(OC)cc2)cc1 (stereo unspecified), COC(=O)c1c(NC(=O)CCCOc2ccccc2)sc2c1CCC(C)C2 (stereo unspecified), Cc1ccsc1CN(C(=O)c1oc2ccc(Br)cc2c1C)C1CCS(=O)(=O)C1 (stereo unspecified), Cc1ccc(C2C=C(c3ccc(Cl)cc3)Nc3nc(NC(=O)CCC(=O)O)nn32)cc1 (stereo unspecified), CCOc1ccc(N2C(=O)CN(c3cccc4ccccc34)C2=S)cc1, Cn1c(=O)oc2cc(S(=O)(=O)CCC(=O)NCCc3ccc(Cl)cc3)ccc21, COc1ccc(Cl)cc1N(C)C(=O)c1cc2c(=O)oc3ccc(C)cc3c2s1, COc1ccc(NS(=O)(=O)c2cc3c4c(c2)CC(=O)N4CCC3)cc1Cl, CCOc1ccc(C2C(=O)N(C3CCCCC3)CC(=O)N2CCC2=CCCCC2)cc1OC (stereo unspecified), COc1ccccc1N1CCN(C(=O)C2Cc3ccccc3CN2C(=O)c2ccco2)CC1 (stereo unspecified), CC1(C)N=C(SCc2ccccc2Cl)c2ccccc2N1, CC(C)(C)n1nnnc1C(c1ccc(Cl)cc1)N1CCSCC1 (stereo unspecified), CCOc1ccc(C(=O)N2CCN(CCc3ccccn3)CC2)cc1, COc1cccc(C(=O)Nc2ccc3oc(-c4ccc5ccccc5c4)nc3c2)c1, CC(C)CNC(=S)NNC(=O)c1nn(C)cc1Cl, COc1ccc(NC(=O)C(c2ccccc2)N2Cc3ccccc3C2=O)cc1 (stereo unspecified), CC1=C(C(=O)OCC2CCCCC2)C(c2c(F)cccc2Cl)CC(=O)N1 (stereo unspecified), CC(C)(C)OC(=O)N(Cc1ccco1)S(=O)(=O)c1ccccc1Br, O=c1cc(-c2ccccc2)[nH]c2nc(Cl)ccc12, CCCC(NC(=O)c1ccco1)c1nc2ccccc2[nH]1 (stereo unspecified), COc1cc(OC)c(OC)cc1/C=C/c1nc2ccccc2c(=O)n1-c1ccc(Br)c(C)c1, O=c1cc(-c2ccccc2)n2c(SCc3ccccc3)nnc2[nH]1, Nc1nc(N)c(N=O)c(N)n1, O=C(NCc1ccc(F)cc1)c1ccc(Cn2c(SCc3ccc(F)cc3)nc3cccnc32)cc1, Cc1csc(NCC(=O)c2c[nH]c3ccccc23)n1, Cc1ccc(Nc2c(-c3ccc(Cl)cc3)nc3sccn23)c(C)c1, O=C(COC(=O)[C@H](Cc1ccccc1)NC(=O)c1cccs1)Nc1cc(F)ccc1F, CCCCCCCC(=O)NC(Nc1ccccc1OC)C(Cl)(Cl)Cl (stereo unspecified), CC(C)Cn1c(=O)c2ccccc2n2c(-c3cccc(Cl)c3)nnc12, Cc1ccc(C2c3[nH]c4ccccc4c3CCN2C(=O)c2cccc(C)c2)cc1 (stereo unspecified), CCc1ccccc1NC(=O)c1ccc2nc(CCc3ccccc3)oc2c1, CN(C(=N)N)c1ccc(/C=C2\C=Cc3ccccc32)cc1, COc1cccc(-c2nc(S(=O)(=O)c3ccc(C)cc3)c(NCc3ccccc3)o2)c1, COc1cc(COCC(O)CN2CCN(Cc3ccc4c(c3)OCO4)CC2)cc(OC)c1OC (stereo unspecified), SCc1nc2ccc(Cl)cc2[nH]1, CCOc1ccc(NC(=O)CN(Cc2ccccc2)S(=O)(=O)c2ccc(Cl)cc2)cc1, CCC(Sc1nc2n[nH]c(C)c2c(=N)n1-c1ccccc1Cl)C(=O)N(CC)CC (stereo unspecified), Cc1ccccc1OCCC(=O)OCC(=O)NC(C)c1ccccc1 (stereo unspecified), CC(C)(C(=O)NO)c1ccccc1, CCN1CCc2nc3sc(C(=O)Nc4ccccc4OC(F)(F)F)c(N)c3cc2C1, COc1ccc(/C=C/c2ccnc3ccccc23)cc1OC, Cc1ccc(-c2nnc(SCC(=O)NCc3ccccc3)nc2-c2ccc(C)cc2)cc1, CCOc1ccc(-n2c(C)nc3c(cnn3-c3ccc(C)cc3)c2=O)cc1, Cc1ccc(-c2nc(S(=O)(=O)c3ccc(C)cc3)c(N3CCCCCC3)o2)cc1, Cc1oc(-c2ccccc2)nc1Cn1c(SCc2cccc(C(F)(F)F)c2)nc2cccnc21, Oc1ccc(Br)cc1C1C=C(c2ccc3c(c2)OCO3)NC(c2ccc(Cl)cc2)N1 (stereo unspecified), Cc1ccccc1C(=O)Nc1sc2c(c1C(=O)N1CCC(C)CC1)CCCC2, Cc1cc(-c2n[nH]c(=S)n2-c2ccc(C)c(C)c2)no1, CC(C)(C)c1ccc(S(=O)(=O)Nc2ccc(O)c(Sc3nc4ccccc4s3)c2)cc1, Oc1c(C(c2ccc(F)cc2)N2CCN(Cc3ccccc3)CC2)sc2nc(-c3ccco3)nn12 (stereo unspecified), CCOc1ccccc1NC(=O)C1CCCN(S(=O)(=O)c2cn(C)cn2)C1 (stereo unspecified), CCOC(=O)c1ccc(NC(=O)C2CC(=O)NC(=Nc3ccc(C)c(C)c3)S2)cc1 (stereo unspecified), O=C1CN(Cc2ccccc2)S(=O)(=O)c2ccccc21, CCOC(=O)c1c(NC(=O)c2cc(CC)on2)sc(C(C)=O)c1C, CN(C)c1ccc(/C=C/c2sc3ccccc3[n+]2C)cc1, CC(C)N(C(=O)CN1CCN(S(=O)(=O)c2ccc(Br)s2)CC1)C(C)C, CC(=O)Nc1ccc(NC(=O)CSc2nnc3c4cc(Br)ccc4n(C)c3n2)cc1, O=C(Nc1ccc(Cl)cc1)c1cnn2c1NC(=C1CC1)C=C2C(F)F, Cc1ccccc1N(C(=O)CNC(=O)c1cccs1)C(C(=O)NC1CCCC1)c1ccncc1 (stereo unspecified), CC(CCCc1ccccc1)NC(=O)c1nn(-c2ccc(Cl)cc2)nc1CO (stereo unspecified), COc1cc(-c2cc3n(C)c(C)c(CCC(=O)Nc4ccc(F)cc4)c(=O)n3n2)cc(OC)c1OC, O=C(Nc1nsc(-c2ccccc2)n1)c1ccncc1, COc1ccc(-c2nc3sc(CCNS(=O)(=O)c4ccc(F)c(C)c4)c(C)n3n2)cc1, COc1cc2ccccc2cc1C(=O)Nc1cccc(-c2nc3ccccc3o2)c1, COc1ccc(CCNC(=O)c2nn(C)c3c2CSc2ccccc2-3)cc1OC, COC(=O)C(CC(=O)Nc1cc(C)ccc1C)Nc1ccccc1OC (stereo unspecified)

Activity change, negative = inhibition, inactive:
Cc1ccc(-n2ncc3c(N4CCC(C(N)=O)CC4)ncnc32)cc1 10.5% [at 57.1 µM], CCn1c(SCC(=O)NNC(=O)c2ccc(OC)cc2)nnc1C(C)C 23.6% [at 57.1 µM]
